The record followed here is PubChem BioAssay (Tox21).

Unmarked numbers belong to inactive results. Records with an inconclusive call do not appear. The source made the active and inactive calls. Unless noted, calls follow the shape of the dose curve; as a rule, active = well fitted curve in the direction sought with a large enough effect in the repeat runs; inconclusive = weak or mixed curves; inactive = no such curve, though single readings can be large; an effect the other way counts as inactive or inconclusive.

A short description of assay [1]: qHTS assay to identify small molecule agonists of the hypoxia (HIF-1) signaling pathway - cell viability counter screen (AID 1224844; calls by dose curve; also: nearly all actives have a fitted effect of over 50% in size). Summed up:
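HRE-bla ME-180 cells in medium with 0.5% dialyzed FBS were preincubated 5 hrs at 37C, exposed to compounds for 17 hrs, then viability was read as CellTiter-Glo luminescence after 30 min at room temperature, in the reporter wells.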

Assay [2] can be described thus: qHTS assay to identify small molecule agonists of H2AX (AID 1224845; active = well fitted activation curve with a large enough effect in the signal ratio in the repeat runs, not every such curve was filed as active; the % refers to the signal ratio). Summed up: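 Wild-type CHO-K1 cells, plated overnight, exposed 3hr at 37C to 15 concentrations (0.76% DMSO final). Lysed, then HTRF anti-pH2AX (S139) cryptate and anti-H2AX-d2 antibodies, 24 hr room temperature; 665/620 nm emission read.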
Assay [3] can be described thus: qHTS assay to identify small molecule agonists of the hypoxia (HIF-1) signaling pathway (AID 1224846; active = well fitted activation curve with a large enough effect in the signal ratio in the repeat runs, not every such curve was filed as active; the % refers to the signal ratio). Summed up:
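HRE-bla ME-180 cells (beta-lactamase reporter under hypoxia response element) were plated at 2,000 cells/well in medium with 0.5% dialyzed FBS, rested 5 hrs, then given compounds in DMSO for 17 hrs at 37C, 5% CO2. Reporter induction was read with CCF4-AM FRET substrate.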

A short description of assay [4]: qHTS assay to identify small molecule agonists of H2AX - cell viability counter screen (AID 1224847; calls by dose curve; also: nearly all actives have a fitted effect of over 30% in size; also: potency is read from the fitted curve at half-maximal effect). Summed up:
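Cytotoxicity counter screen in wild-type CHO-K1 cells: a 3 hr compound treatment at 37C across 15 concentrations, followed by CellTiter-Glo luminescence to gauge viable cells.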

Assay [5] is described as follows: qHTS assay to identify small molecule antagonists of the estrogen related receptor (ERR) signaling pathway from Tox21 library (AID 1224848). Also: nearly all actives have a fitted effect of over 50% in size. Also: potency is read from the fitted curve at half-maximal effect. In a few lines:
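Luminescent reporter read-out (ONE-Glo) from NTP's ERR cell line after 18 h treatment at 37 C with DMSO-dissolved Tox21 compounds; cells pre-plated 6 h beforehand at 2,000 per well.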

A short description of assay [6]: qHTS assay to identify small molecule agonists of the estrogen related receptor (ERR) signaling pathway from Tox21 library (AID 1224849; calls by dose curve; also: nearly all actives have a fitted effect of over 15% in size). The note with it: ERR reporter cell line, ONE-Glo luciferase, 18 h; at 92.4 µM (top of the series) unless noted. In a few lines: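 ERR reporter cell line (NTP) seeded, rested 6 h at 37 C/5% CO2, then pinned with Tox21 compounds in DMSO. After 18 h at 37 C, ONE-Glo luciferase luminescence was read following 30 min at room temperature.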

Assay [7] can be described thus: qHTS RealTime-Glo MT Cell Viability Assay in HepG2 cells - 24 hour (AID 1224867). Also: nearly all actives have a fitted effect of over 50% in size. Summed up:
(§1)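 HepG2 suspension premixed with RealTime-Glo reagents is plated at 600 cells per well and left 5 h at 37 C/5% CO2. Compounds in DMSO then go in, and bioluminescence reflecting viable cell number is recorded over 40 h.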

Assay [8] in a line: qHTS RealTime-Glo MT Cell Viability Assay in HEK293 cells - 32 hour (AID 1224868). Also: nearly all actives have a fitted effect of over 50% in size. Also: potency is read from the fitted curve at half-maximal effect. Summed up:
(§2)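 Reads taken at 0, 8, 16, 24, 32 and 40 h from the same wells. HEK293 cells (600/well) carried RealTime-Glo reagents from seeding, with compound added after a 5 h settle at 37 C.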

Assay [9] is described as follows: A CellTox Green Cytotoxicity Assay to monitor cytotoxicity in HEK293 cells - 0 hour (AID 1224869). Also: nearly all actives have a fitted effect of over 50% in size. In a few lines: (§3)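 HEK293 cells premixed with CellTox Green dye were seeded at 600 cells/well and left 5 h at 37 C/5% CO2 before pin transfer of 23 nL compound in DMSO. Fluorescence from dye bound to dead-cell DNA was read during 40 h treatment.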
Assay [10] in a line: qHTS RealTime-Glo MT Cell Viability Assay in HepG2 cells - 40 hour (AID 1224870). Also: nearly all actives have a fitted effect of over 50% in size. Summed up: (§4)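 HepG2 cells (600/well) mixed with RealTime-Glo MT reagent, settled 5 h at 37 C/5% CO2 before compound addition. Nonlytic NanoLuc luminescence from viable-cell prosubstrate reduction read repeatedly during 40 h treatment at 37 C.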
Assay [11] is described as follows: A CellTox Green Cytotoxicity Assay to monitor cytotoxicity in HEK293 cells - 40 hour (AID 1224871). Also: nearly all actives have a fitted effect of over 45% in size. Also: potency is read from the fitted curve at half-maximal effect. Summed up: as §3
The nature of assay [12]: qHTS RealTime-Glo MT Cell Viability Assay in HepG2 cells - 8 hour (AID 1224873). Also: nearly all actives have a fitted effect of over 55% in size. In a few lines: as §4
A short description of assay [13]: qHTS RealTime-Glo MT Cell Viability Assay in HEK293 cells - 40 hour (AID 1224874). Also: nearly all actives have a fitted effect of over 50% in size. Also: potency is read from the fitted curve at half-maximal effect. The note with it: RealTime-Glo luminescence; max response: stronger effect = lower value. Summed up: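 HEK293 cells mixed with RealTime-Glo reagents (NanoLuc plus cell-permeant prosubstrate) at 600 cells/well, preincubated 5 h at 37 C/5% CO2, then given 23 nL compound in DMSO. Nonlytic luminescence from viable cells was read at 0, 8, 16, 24, 32 and 40 h.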

Assay [14] is described as follows: A CellTox Green Cytotoxicity Assay to monitor cytotoxicity in HEK293 cells - 24 hour (AID 1224875). Also: nearly all actives have a fitted effect of over 45% in size. In a few lines: as §3
Assay [15] is described as follows: A CellTox Green Cytotoxicity Assay to monitor cytotoxicity in HepG2 cells - 16 hour (AID 1224876). Also: nearly all actives have a fitted effect of over 45% in size. Summed up: (§5)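 HepG2 cells were seeded together with the CellTox Green dye at 600 cells/well, left 5 h at 37 C/5% CO2, then given compounds in DMSO. Fluorescence from dye bound to dead-cell DNA was read repeatedly over 40 h of treatment at 37 C.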
The nature of assay [16]: qHTS RealTime-Glo MT Cell Viability Assay in HepG2 cells - 32 hour (AID 1224877). Also: nearly all actives have a fitted effect of over 55% in size. Summed up: as §1
Assay [17] can be described thus: A CellTox Green Cytotoxicity Assay to monitor cytotoxicity in HepG2 cells - 24 hour (AID 1224878). Also: nearly all actives have a fitted effect of over 45% in size. In a few lines:
as §5

A short description of assay [18]: A CellTox Green Cytotoxicity Assay to monitor cytotoxicity in HepG2 cells - 40 hour (AID 1224879). Also: nearly all actives have a fitted effect of over 40% in size. Also: potency is read from the fitted curve at half-maximal effect. In a few lines:
as §5

A short description of assay [19]: qHTS RealTime-Glo MT Cell Viability Assay in HEK293 cells - 16 hour (AID 1224872). Summed up: as §2
% is scaled to controls: 0 for no effect and ±100 for the full control effect.

Take `c1ccc(C2CC2)c(OCC2=NCCN2)c1`: the Potency result in assay [1], in assay [2], in assay [4], in [5], in [7] and in assay [8] was “inactive” throughout. The Potency result in assay [9], in assay [10], in assay [11], in assay [12], in assay [14] and in assay [15] was “inactive” in each case. Moreover, the Potency entry in assay [16], in assay [17] and in [18] was “inactive” throughout. Further, the compound was called inactive in assay [3]. The activity change, positive = activation in [6] was 4.99% [at 42.5 µM]. Also, in assay [13], the max response is 3.13%.

With `CCC(Br)(CC)C(=O)NC(N)=O`, the Potency entry in assay [1], in [2], in assay [4], in [7], in [8] and in assay [9] was “inactive” throughout. Besides, the Potency result in assay [10], in [11], in assay [12], in assay [14], in [16] and in [17] was “inactive” throughout. In assay [18], the Potency result was “inactive”. In assay [3], the result was inactive. The max response in assay [13] was 5.12%.

With `COCC(C)N(C(=O)CCl)c1c(C)csc1C` (configuration not stated), the Potency entry in assay [1], in assay [2], in [4], in [7], in assay [8] and in assay [9] was “inactive” throughout. Besides, the Potency result in assay [10], in [11], in assay [12], in assay [14], in assay [15] and in assay [16] was “inactive” throughout. Besides, the Potency result in [17] was “inactive”. Also, the result in [3] was inactive. The Potency in assay [5] is 27.3 µM (active). In addition, the activity change, positive = activation in assay [6] was -54.8%. In addition, in assay [13], the max response is 17.2%.

As to `C=CC(=O)NCNC(=O)C=C`, the Potency result in [1], in assay [2], in assay [4], in assay [5], in assay [8] and in assay [9] was “inactive” in each case. In addition, the Potency entry in [10], in assay [11], in [19], in assay [12], in assay [14] and in assay [15] was “inactive” in each case. Moreover, the Potency entry in assay [16] and in [17] was “inactive” throughout. For the same compound, in assay [3], the call was inactive. For the same compound, the activity change, positive = activation in assay [6] is 36.6% (active).

With `CO/N=C(/C(=O)OC)c1ccccc1COc1ccccc1C`, the Potency result in assay [1], in [2], in assay [8], in assay [9], in assay [11] and in assay [19] was “inactive” each time. For the same compound, the Potency result in assay [12], in assay [14], in [15], in assay [16], in assay [17] and in [18] was “inactive” throughout. The call in assay [3] was inactive. In addition, the Potency in assay [4] was 2.84 µM (active); in assay [5], 1.54 µM (active). For the same compound, the activity change, positive = activation in [6] is -47.7%.

For the compound `COc1cc(Cl)c(OC)cc1Cl`, the Potency entry in assay [1], in assay [2], in assay [4], in [5], in [8] and in assay [9] was “inactive” throughout. The Potency entry in [10], in [11], in [14], in [15], in assay [16] and in assay [17] was “inactive” each time. Besides, the Potency entry in assay [18] is “inactive”. Moreover, the call in [3] was inactive. For the same compound, in assay [6], the activity change, positive = activation is 0.702%. The max response in assay [13] was 1.87%.

Take `O=C1NCN(c2ccccc2)C12CCN(CCCOc1ccc(F)cc1)CC2`: the Potency result in assay [1], in assay [4], in [5], in [9], in [10] and in [12] was “inactive” each time. For the same compound, the Potency result in assay [14], in assay [15] and in assay [16] was “inactive” each time. Further, the compound was classed as inactive in assay [3]. Moreover, in [6], the activity change, positive = activation was -8.92% [at 42.5 µM].

With `O=C(N[C@H](c1ccccc1)[C@@H]1CN2CCC1CC2)c1c(Cl)ccc(C(F)(F)F)c1Cl`, the Potency entry in assay [1], in assay [9], in assay [10], in assay [12] and in assay [15] was “inactive” in each case. Moreover, the call in assay [3] was inactive. Moreover, the Potency in assay [4] was 182 µM (active); in [5] it was 39.2 µM (active); in assay [8] it was 70.2 µM (active); in [11], 78.8 µM (active); in [13], 70.2 µM (active); in assay [18], 70.2 µM (active). For the same compound, in [6], the activity change, positive = activation was -42.3%.
